Test results as given in PubChem BioAssay (NCATS).
Values without a mark were called inactive. Results filed as inconclusive are left out. Calls of active or inactive are those of the source. Unless noted, calls follow the shape of the dose curve; as a rule, active = well fitted curve in either direction with a large enough effect (not every such curve was filed as active); inconclusive = small, poorly fitted or top-dose-only effect, or another doubt; inactive = flat fitted curve, though single readings scatter.

Columns and labels:
[1] = AP1 Signaling Pathway (AID 357); settings: ME-180 AP-1-bla reporter, EGF-induced, beta-lactamase ratio, 5 h; at 17.2 µM (top of the series) unless noted;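 also: ME-180 reporter cells stimulated with EGF at its EC50 level; % is scaled to controls: 0 for no effect and ±100 for the full control effect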
Procedure, shortened: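 Modulation of EGF-driven AP-1 transcription was assessed with a beta-lactamase reporter in ME-180 cells. Compound and EC50 EGF were co-incubated 5 hours at 37 °C before 2.5-hour CCF4 loading at room temperature and dual-emission reading.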

[2] = NFAT Signaling Pathway (AID 444); settings: Jurkat NFAT-bla M1, carbachol, beta-lactamase ratio, 5 h; at 17.2 µM (top of the series) unless noted;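 also: carbachol stimulus at about its EC50 of 1 µM final; % is scaled to controls: 0 for no effect and ±100 for the full control effect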
Procedure, shortened: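 Jurkat cells carrying an NFAT-driven β-lactamase reporter and co-transfected muscarinic M1 receptor were treated with compound plus carbachol (1 uM final, an EC50 level) for 5 h at 37 °C. CCF4 loading followed for 1 h at RT; 460/530 nm ratio gave %activity.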

[3] = Stat Signaling Pathway (AID 446); settings: ME-180 SIE beta-lactamase reporter, IL-6 stimulated, 5 h; at 17.2 µM (top of the series) unless noted;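 also: ME-180 cervical cancer cells given 40 pM IL-6 alongside compound; SIE-controlled beta-lactamase reporter measured as 460/530 nm FRET emission ratio; % is scaled to controls: 0 for no effect and ±100 for the full control effect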
Procedure, shortened: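 Reporter line: ME-180 cervical carcinoma, SIE-beta-lactamase. Treatment: compound with 40 pM IL-6, 5 hrs, 37 C, in low-serum OPTI-MEM with 10 mM HEPES pH 7.3. Detection: 460/530 nm fluorescence.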

[4] = biological target: Glucocorticoid receptor (Homo sapiens) (UniProt P04150); test: GR-GFP Redistribution (AID 450;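 active = compounds whose dose series gives a full or clear partial fitted curve of increased nuclear translocation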; also: potency is read from the fitted curve at half-maximal effect)
Glucocorticoid receptor (Homo sapiens), sequence (P04150 whole entry, looked up): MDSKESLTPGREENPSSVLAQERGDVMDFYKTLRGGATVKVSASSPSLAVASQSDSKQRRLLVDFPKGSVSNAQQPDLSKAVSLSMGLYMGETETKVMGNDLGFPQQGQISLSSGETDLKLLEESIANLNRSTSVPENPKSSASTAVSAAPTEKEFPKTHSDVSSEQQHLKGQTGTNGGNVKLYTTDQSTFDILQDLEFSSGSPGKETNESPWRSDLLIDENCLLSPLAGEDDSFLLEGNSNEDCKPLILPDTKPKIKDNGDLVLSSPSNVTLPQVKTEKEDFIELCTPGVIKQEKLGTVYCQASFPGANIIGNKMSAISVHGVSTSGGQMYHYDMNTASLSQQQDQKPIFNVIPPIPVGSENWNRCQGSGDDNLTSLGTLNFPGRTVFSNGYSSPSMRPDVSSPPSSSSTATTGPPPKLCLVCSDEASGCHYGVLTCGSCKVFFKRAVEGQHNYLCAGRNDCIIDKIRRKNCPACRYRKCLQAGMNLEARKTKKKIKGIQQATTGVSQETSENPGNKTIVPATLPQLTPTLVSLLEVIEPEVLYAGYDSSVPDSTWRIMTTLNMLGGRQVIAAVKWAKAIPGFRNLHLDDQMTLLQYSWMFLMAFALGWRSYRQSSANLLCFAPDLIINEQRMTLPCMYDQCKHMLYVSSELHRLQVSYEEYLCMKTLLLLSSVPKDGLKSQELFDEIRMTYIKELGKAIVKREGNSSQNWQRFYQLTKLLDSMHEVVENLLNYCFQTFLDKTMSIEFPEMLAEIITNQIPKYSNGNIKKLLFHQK

| SMILES | activity change, negative = inhibition [1] [%] | activity change, negative = inhibition [2] | activity, negative = inhibition [3] [%] | Potency [4] [µM] |
| --- | --- | --- | --- | --- |
| COc1cccc(C2/C(=C(\O)c3ccc(OC)c(OC)c3)C(=O)C(=O)N2c2cc(C)on2)c1 (centres undefined) | -7.94 | 6.78% | -8.6 | > 20.6 |
| COc1ccc(N2C(=O)C3C(C2=O)C2C=CC3C23CC3)c(OC)c1 (centres undefined) | 16.2 | 5.04% | 0.0769 | > 20.6 |
| CCOc1c(C)cc2[nH]c(CCC(=O)O)nc2c1C | 7.73 | -1.66% | 7.03 | > 20.6 |
| CCc1nc(SCc2cccnc2)c(C#N)cc1C | -8.39 | -24.2% | 0.873 | > 20.6 |
| COCCNc1oc(-c2ccc(F)cc2)nc1C#N | -13.6 | 7.25% | -2.97 | > 20.6 |
| Cc1ccc(-n2[nH]c(C)c(C=Nc3cc(C)ccn3)c2=O)cc1 | 2.52 | -2.28% | 4.82 | > 20.6 |
| CCOC(=O)CSc1nc(-c2ccncc2)ccc1C#N | -1.16 | -7.89% | 3.41 | > 20.6 |
| CCCOc1cccc(C2/C(=C(/O)c3ccccc3)C(=O)C(=O)N2CCN(C)C)c1 (centres undefined) | 5.11 | 24.1% | 0.936 | > 20.6 |
| ONC(=Nc1ccccc1)C(=Nc1ccccc1)NO | 4.05 | 9.94% | -0.28 | > 20.6 |
| CC(=O)Oc1ccc2c(C)cc(=O)[nH]c2c1 | 8.38 | -13.4% | -3.86 | > 20.6 |
| CCOC(=O)c1c(C)n(C)c2ccc(O)c(S(=O)(=O)c3ccccc3)c12 | -9.19 | 2.35% | 11.2 | > 20.6 |
| O=C(O)C1CCCCN1S(=O)(=O)c1cccc2nsnc12 (centres undefined) | 0.243 | 1.79% | 5.88 | > 20.6 |
| CC(O)c1n(C)c(Cl)c[n+]1C (centres undefined) | 0.68 | -4.99% | -4.96 | > 20.6 |
| c1ccc(-c2nnc3n2N=C(c2ccc4c(c2)OCO4)CS3)nc1 | 2.99 | 19.9% | -6.24 | > 20.6 |
| CC1(C)C/C(=C(/C#N)C(N)=O)CCO1 | -0.694 | 2.44% | 4.37 | > 20.6 |
| CCOC(=O)c1[nH]c2ccc(OC)cc2c1NC(=O)CCN1CCCC(C)C1 (centres undefined) | -2.35 | -82.5% (active) | 3.31 | > 20.6 |
| CCC1SC2=NC(C)=C(C(=O)OCCOC)C(c3ccc(C(=O)OC)cc3)N2C1=O (centres undefined) | 17.5 | 6.06% | -2.24 | > 20.6 |
| CCCCOc1ccccc1C(=O)NCCCC(=O)O | -11.8 | -5.11% | 8.07 | > 20.6 |
| CN(C)CC(O)COc1cccc(OCC(O)CN(C)C)c1 (centres undefined) | 1.26 | -0.493% | 3.74 | > 20.6 |
| N#Cc1c(N)sc(=S)c2c1CCCCC2 | 10.8 | -12.9% | -20.4 | > 20.6 |
| Cc1cc(C)c(NC(=O)OCCN2CCOCC2)c(C)c1 | 4.21 | -5.81% | 5.25 | > 20.6 |
| CC1(C)CC(=O)C=C(NCCO)C1 | 20.8 | 2.7% | 12.6 | > 20.6 |
| O=C(Nc1ncn[nH]1)c1c(Cl)ccc(Cl)c1Cl | 13.1 | 1.62% | -0.714 | > 20.6 |
| Cc1c(NC(=O)c2ccc(=O)oc2)c(=O)n(-c2ccccc2)n1C | 10.3 | -22.5% | 2.43 | > 20.6 |
| CCN1C(=O)CC(N2CCN(c3ccc(OC)cc3)CC2)C1=O (centres undefined) | 7.27 | 1.19% | 1.34 | > 20.6 |
| Cc1ccc2[nH]c3c(N4CCOCC4)ncnc3c2c1 | -7.05 | 18.4% | -10.6 | > 20.6 |
